Test results taken from PubChem BioAssay AID493098 (Sanford-Burnham Center for Chemical Genomics, 2011).
The whole screen tested about 340,000 compounds, of which about 1,700 (0.5%) were called active.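 How the source made its calls: active means compounds whose inhibition of the agonist-driven luminescence signal at 20 µM reaches about 50% (limit read from the data); inactive means the rest.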 The full list was thinned out, with actives kept by preference.

What follows are compounds tested against C-C chemokine receptor type 6 (Homo sapiens) (UniProt P51684) (assay: CCR6 receptor antagonists, primary screen, cell-based, CHO-K1, luminescence, beta-arrestin, uHTS (AID 493098;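 further: cells stimulated with CCL20 at 14 nM final; plate controls were DMSO with CCL20 for no effect and DMSO without agonist for full effect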)). Conditions: CHO-K1 CCR6 PathHunter beta-arrestin, CCL20-stimulated, at 20 µM, hits give high values.
Chain of C-C chemokine receptor type 6 (Homo sapiens) (P51684 whole entry, looked up): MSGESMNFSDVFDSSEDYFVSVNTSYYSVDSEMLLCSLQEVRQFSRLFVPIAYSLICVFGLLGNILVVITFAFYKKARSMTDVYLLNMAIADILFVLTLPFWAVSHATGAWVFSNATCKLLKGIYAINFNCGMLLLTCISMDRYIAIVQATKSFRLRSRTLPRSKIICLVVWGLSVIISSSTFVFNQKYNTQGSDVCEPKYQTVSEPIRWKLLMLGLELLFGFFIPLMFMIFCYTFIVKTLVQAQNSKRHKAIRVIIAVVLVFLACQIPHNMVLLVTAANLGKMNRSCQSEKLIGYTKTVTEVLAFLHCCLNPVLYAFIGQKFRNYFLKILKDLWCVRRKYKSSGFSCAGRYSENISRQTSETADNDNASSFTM

inhibition, active:
CSCCC(NC(=O)COc1ccccc1)C(=O)OCC(=O)c1cc2ccccc2o1 (centres undefined) 59.6%, COc1ccc(CS(=O)/C(Cl)=C(/Cl)C(=O)Nc2ccc(OC)nc2)cc1 (centres undefined) 95.4%, Oc1ccc2ccccc2c1N=Nc1nccs1 94.3%, C=CCn1c(N)c(C(=O)OCC(C)C)c2nc3ccccc3nc21 56.9%, COC(=O)Cc1c(-c2[nH]c3ccccc3c2CC(=O)OC)[nH]c2ccccc12 85.9%, O=C1c2ccccc2-c2ncnc3c(N4CCOCC4)cc(N4CCOCC4)c1c23 55.9%, CC1CC2=C(CC1/C=N/NC(N)=S)C(C)(C)CCC2 (centres undefined) 76.2%, Cc1csc(NC(=S)Nc2cccc(Cl)c2)n1 60%, CN(CC(=O)Nc1ccc(OC(F)F)cc1)S(=O)(=O)/C=C/c1ccccc1 59.9%, O=C1C(Cl)=C(Oc2ccccc2)C(=O)c2ccccc21 117%, Oc1ccc(N=Nc2nccs2)c(O)c1 67%, COc1ccc2c(c1)c(=Cc1ccc(N(C)C)cc1)c1cc(-c3ccccc3)[n+](C)n12 67.2%, O=[N+]([O-])c1ccc(N=NNc2ccc([N+](=O)[O-])cc2)cc1 58.2%

inhibition, inactive:
COCC1CCCN(Cc2cn[nH]c2-c2cc3ccccc3o2)C1 (centres undefined) 7.28%, COCCn1c(SCC(=O)Nc2ccccc2F)nc2c(c1=O)SCC2 -9.89%, CCCCS(=O)c1snnc1C (centres undefined) 4.33%, O=C(O)c1ccc(NN=CC2=C(N3CCOCC3)/C(=C/c3ccccc3)CC2)cc1 -7.52%, C#CCO[C@@H]1C[C@H](n2cnc3c(=O)[nH]c(NC(=O)C(C)C)nc32)O[C@@H]1CO -6.43%, Cc1ccc(S(=O)(=O)N2CCC(Oc3ccc(-n4cnnn4)cc3)CC2)cc1 3.04%, CCc1nnc(NC(=O)C2CCN(C(=O)c3ccccc3C)CC2)s1 1.37%, O=S(=O)(c1ccc(NC(=S)NN=C(C2CC2)C2CC2)cc1)N1CCOCC1 15.7%, CCOC(=O)C1CCCN(C(=O)/C=C/c2ccc(OC)cc2)C1 (centres undefined) 6.92%, O=C(/C=C/Sc1ncn[nH]1)c1ccc(Cl)cc1 31.6%, O=C(N/N=C/c1cc([N+](=O)[O-])ccc1O)/C(=C\c1cccs1)NC(=O)c1ccccc1 34.4%, Cc1ccc(NC(=S)Nc2ccc(F)cc2)cc1 -4.89%, CCn1nc(C)c(CN2CCN(Cc3ccc(OC)c(C)c3C)C(CCO)C2)c1C (centres undefined) 5.51%, CCn1c(=S)[nH]c2cc(S(=O)(=O)N3CCOCC3)ccc21 -2.44%, C=CCn1c(C(C)NC(=O)CC)nc2ccccc21 (centres undefined) 2.5%, COCCn1c(SCC(=O)Nc2nc(C)cs2)nnc1C(C)C -5.85%, Cc1ccc(C)c(NC(=O)c2ccc3nccnc3c2)c1 -3.74%, COc1ccc(C(=O)NCc2ccccc2C)cc1S(=O)(=O)NC1CCCC1 2.68%, CNC(=S)Nc1ccc([N+](=O)[O-])cc1 7.58%, COC(=O)c1ccc(NC(=O)CSc2nncc3ccc(OC)c(OC)c23)cc1 -2.84%, Cc1cccc(NC(=O)CCN2CC(C)CC(C)C2)c1 (centres undefined) 8.72%, CC1CN(Cc2ccco2)C(=S)N(c2ccccc2)C1=O (centres undefined) 9.82%, CCOC(=O)c1nnn2c1nc(N1CCN(c3ccccc3)CC1)c1ccccc12 13.9%, NS(=O)(=O)c1ccc(NC(=S)NNC(=O)c2cccs2)cc1 31.7%, Cn1ncc(N2CCN(S(=O)(=O)c3ccc(Br)cc3)CC2)c(Cl)c1=O 6.7%, CCCOC(=O)c1c(NC(=O)c2cnn3c2NC(c2ccccc2)CC3C(F)(F)F)sc2c1CCCC2 (centres undefined) 8.83%, OCCC1CN(Cc2cccn2-c2nccs2)CCN1CCc1ccccc1 (centres undefined) 3.25%, CCC(=O)Nc1nc(C)c(C(=O)Nc2cccc(Cl)c2)s1 5.65%, CSCCC(NC(=O)COc1ccccc1)C(=O)OCc1ccc(Cl)cc1 (centres undefined) -15.3%, CC1(C)CC[C@]2(C(=O)O)CC[C@]3(C)C(=CCC4[C@@]5(C)CC[C@H](O)C(C)(C)C5[C@H](O)C[C@]43C)[C@@H]2C1 (some centres undefined) -0.24%, CCN(CC)CCCN=Cc1c(O)n(-c2ccc(C)cc2)c(=O)c2ccccc12 6.64%, CCCOC(=O)Cc1c(O)c2ccccc2[nH]c1=O -17.8%, CCC(C)N1C(=O)S/C(=C/c2ccc(Sc3nc4ccccc4[nH]3)o2)C1=O (centres undefined) 15.6%, CN(/N=C/c1ccccc1)C(=S)c1ccccc1 23.9%, Cc1nc(SCC(=O)NC2CCCCC2C)c(C#N)c(C)c1C (centres undefined) 13%, COc1ccc(C(=O)NC(=S)NNC(=O)c2c(-c3ccccc3)noc2C)cc1 32.9%, O=C(NC(=S)Nc1ncccn1)c1ccccc1Br 1.75%, CCn1c(SCC(=O)N/N=C/c2ccncc2)nc2ccccc21 10.1%, Cc1ccc(Cn2c(C)c3cnn(CC(=O)NCc4ccccn4)c(=O)c3c2C)cc1 -8.58%, Cc1ccc2oc(=O)c3cnn(CC(=O)N(Cc4ccco4)C4CCCCC4)c3c2c1 20.4%, C=CCC(C(=O)c1ccccc1)[N+](C)(C)CC=C (centres undefined) -0.91%, COc1ccc(C(=O)NCC(=O)N/N=C/c2cccnc2)cc1 -3.8%, O=c1nc(N/N=C/c2ccco2)cn[nH]1 3.85%, COc1ccc2sc(-c3ccc(N(C)C)cc3)c(C#CCO)c2c1 -34.2%, CC1CN(C(=O)COC(=O)c2cccc(NS(=O)(=O)c3ccccc3)c2)CC(C)O1 (centres undefined) -4.23%, NC(=O)NC(CC(=O)NNC(=O)c1ccccn1)c1ccc(Cl)cc1 (centres undefined) -16.2%
